# In the supplement of paper PMC6522484:
# Counter-ions that a name gives are not always drawn. ± gives the standard deviation of the averaged measurements.
# Legend:
# DLD1 [1] = assay: cell viability (CellTiter-Glo) relative to plate median (fraction of plate median); higher = more viable cells; conditions: 10 µM, treatment time 24 h
# Summary of the method: (§1)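 Each value averages two independent replicates in which the well signal was normalised to the plate median (webcellHTS2, additive, without log transformation). The signal was firefly luciferase or CellTiterGlo luminescence, read on parallel plates with a Tecan F500. The cells were colorectal cancer lines with stable lentiviral TCF/Wnt firefly luciferase reporters in 384-well plates, dosed 24 h after seeding with kinase inhibitor library compounds at a final 10 µM for 24 h.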
# HCT116 [2] = assay: as above; conditions: 10 µM; treatment time 24 h; reporter: TCF4/Wnt
# Summary of the method: as §1
# SW480 [3] = assay: as above; conditions: 10 µM; treatment time 24 h; reporter: 7TFP
# Summary of the method: as §1
# DLD1 [4] = assay: TCF/Wnt firefly luciferase reporter signal relative to plate median (fraction of plate median); higher = higher Wnt reporter signal; conditions: 10 µM, treatment time 24 h
# Summary of the method: as §1
# HCT116 [5] = assay: as above; conditions: 10 µM; treatment time 24 h; reporter: TCF4/Wnt
# Summary of the method: as §1
# SW480 [6] = assay: as above; conditions: 10 µM; treatment time 24 h; reporter: 7TFP
# Summary of the method: as §1
# DLD1 [7] = assay: cell viability (CellTiter-Glo) relative to plate median (fraction of plate median); higher = more viable cells; conditions: 5 µM; treatment time 24 h; reporter: 7TFP
# Summary of the method: (§2)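 On parallel plates, a Tecan F500 reader recorded either firefly luciferase or CellTiterGlo luminescence. The plates held colorectal cancer cells stably transduced with lentiviral TCF/Wnt firefly luciferase reporters (7TFP or TCF4/Wnt), seeded in 384-well format and treated 24 h later with library compounds at a final 5 µM for 24 h. Per-well signals were normalised to the plate median (webcellHTS2, additive, no log transformation), and two independent replicates were averaged.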
# HCT116 [8] = assay: as above; conditions: 5 µM; treatment time 24 h; reporter: TCF4/Wnt
# Summary of the method: as §2
# SW480 [9] = assay: as above; conditions: 5 µM; treatment time 24 h; reporter: 7TFP
# Summary of the method: as §2
# DLD1 [10] = assay: TCF/Wnt firefly luciferase reporter signal relative to plate median (fraction of plate median); higher = higher Wnt reporter signal; conditions: 5 µM; treatment time 24 h; reporter: 7TFP
# Summary of the method: as §2
# SW480 [11] = assay: as above; conditions: 5 µM; treatment time 24 h; reporter: 7TFP
# Summary of the method: as §2
Structure (SMILES),cell viability (DLD1 [1]; reporter: 7TFP),cell viability (DLD1 [1]; reporter: TCF4/Wnt),cell viability (HCT116 [2]),cell viability (SW480 [3]),TCF/Wnt firefly luciferase reporter signal (DLD1 [4]; reporter: 7TFP),TCF/Wnt firefly luciferase reporter signal (DLD1 [4]; reporter: TCF4/Wnt),TCF/Wnt firefly luciferase reporter signal (HCT116 [5]),TCF/Wnt firefly luciferase reporter signal (SW480 [6]),cell viability (DLD1 [7]),cell viability (HCT116 [8]),cell viability (SW480 [9]),TCF/Wnt firefly luciferase reporter signal (DLD1 [10]),TCF/Wnt firefly luciferase reporter signal (SW480 [11])
Nc1cc(C(F)(F)F)c(-c2cc(N3CCOCC3)nc(N3CCOCC3)n2)cn1,0.777 ± 0.073,0.9145 ± 0.0078,0.56 ± 0.069,1.105 ± 0.0071,0.383 ± 0.085,0.75 ± 0.071,0.502 ± 0.057,0.704 ± 0.036,,,,,
CC(C)CC(=O)Nc1n[nH]c2c1CN(C(=O)C1CCN(C)CC1)C2(C)C,1.07 ± 0.028,1.27 ± 0.15,0.793 ± 0.13,1.32 ± 0.071,1.33 ± 0.26,2.31 ± 0.37,0.193 ± 0.053,0.836 ± 0.064,,,,,
Cc1ccc([N+](=O)[O-])cc1S(=O)(=O)N(C)/N=C/c1cnc2ccc(Br)cn12,0.887 ± 0.097,1.07 ± 0.078,0.763 ± 0.23,1.13 ± 0.11,0.358 ± 0.074,0.239 ± 0.0014,0.155 ± 0.059,0.53 ± 0.24,,,,,
Nc1ccc(C(=O)Nc2cccc(-c3nc(N4CCOCC4)c4oc5ncccc5c4n3)c2)cn1,0.832 ± 0.044,0.858 ± 0.025,0.819 ± 0.049,1.004 ± 0.0078,0.758 ± 0.033,0.654 ± 0.069,0.591 ± 0.2,0.827 ± 0.4,,,,,
Cc1ccc(Nc2nccc(N(C)c3ccc4c(C)n(C)nc4c3)n2)cc1S(N)(=O)=O [Pazopanib HCl],1.11 ± 0.23,1.03 ± 0.073,1.065 ± 0.0071,0.846 ± 0.018,1.125 ± 0.0071,1.06 ± 0.19,1.14 ± 0.028,0.931 ± 0.087,,,,,
Nc1ccc(-c2ccc3ncc4ccc(=O)n(-c5cccc(C(F)(F)F)c5)c4c3c2)cn1 [Torin 2],0.949 ± 0.031,0.9595 ± 0.005,0.681 ± 0.085,1.11 ± 0.064,0.355 ± 0.027,0.523 ± 0.032,0.641 ± 0.073,0.817 ± 0.0099,,,,,
CNC(=O)c1cc(Oc2ccc(NC(=O)Nc3cc(C(C)(C)C)nn3-c3ccc4ncccc4c3)c(F)c2)ccn1 [DCC-2036 (Rebastinib)],1.1 ± 0.13,1.265 ± 0.0071,0.985 ± 0.035,1.08 ± 0.099,0.817 ± 0.021,0.755 ± 0.047,0.895 ± 0.2,0.746 ± 0.06,,,,,
COc1cc2ncnc(Nc3ccc(F)c(Cl)c3)c2cc1OCCCN1CCOCC1 [Gefitinib (Iressa)],0.913 ± 0.069,0.968 ± 0.021,0.961 ± 0.052,0.917 ± 0.03,1.005 ± 0.0071,0.812 ± 0.18,0.76 ± 0.24,1.02 ± 0.039,,,,,
C=CC(=O)Nc1ccc2ncnc(Nc3ccc(OCc4cccc(F)c4)c(Cl)c3)c2c1,1.02 ± 0.03,1.06 ± 0.085,0.998 ± 0.017,1 ± 0.07,0.691 ± 0.0099,0.879 ± 0.2,0.686 ± 0.33,1.09 ± 0.11,,,,,
COc1cc(Nc2c(C#N)cnc3cc(OCCCN4CCN(C)CC4)c(OC)cc23)c(Cl)cc1Cl [Bosutinib (SKI-606)],0.869 ± 0.034,0.9025 ± 0.0021,0.864 ± 0.016,0.995 ± 0.035,0.4675 ± 0.0035,0.534 ± 0.021,0.242 ± 0.22,0.648 ± 0.23,,,,,
C=CC(=O)Nc1cccc(Oc2nc(Nc3ccc(N4CCN(C)CC4)cc3OC)ncc2Cl)c1,1.24 ± 0.014,1.08 ± 0.042,1.14 ± 0.05,0.922 ± 0.064,1.16 ± 0.078,1.05 ± 0.05,0.722 ± 0.55,0.71 ± 0.31,,,,,
NC(=O)c1ccc(N(C(N)=O)c2c(F)cccc2F)nc1-c1ccc(F)cc1F,0.966 ± 0.016,1.045 ± 0.0071,1.13 ± 0.085,0.91 ± 0.025,0.904 ± 0.019,0.756 ± 0.0014,0.921 ± 0.071,0.752 ± 0.08,,,,,
COCCOc1ccc2c(c1)ncn2-c1ccc2cccc(N3CCC(N)CC3)c2n1,0.954 ± 0.11,1.14 ± 0.12,0.556 ± 0.16,1.05 ± 0.082,1.54 ± 0.16,2.17 ± 0.41,0.422 ± 0.12,1.71 ± 0.26,,,,,
N#CC1(c2ccc(NC(=O)c3cccnc3NCc3ccncc3)cc2)CCCC1 [Apatinib (YN968D1)],1.14 ± 0.042,1.025 ± 0.0071,1.22 ± 0.035,0.912 ± 0.0092,0.975 ± 0.064,1.095 ± 0.0071,0.727 ± 0.39,0.761 ± 0.32,,,,,
COC(=O)Nc1ccc(-c2nc(N3CCOCC3)c3cnn(C4CCN(Cc5cccnc5)CC4)c3n2)cc1,0.796 ± 0.069,0.872 ± 0.036,0.759 ± 0.059,1.055 ± 0.0071,0.372 ± 0.064,0.632 ± 0.04,0.595 ± 0.068,0.765 ± 0.066,,,,,
CN1CCN(c2ccc3nc(-c4c(N)c5c(F)cccc5[nH]c4=O)[nH]c3c2)CC1 [Dovitinib (TKI-258)],0.901 ± 0.18,0.908 ± 0.033,0.748 ± 0.27,1.02 ± 0.11,1.26 ± 0.23,1.3 ± 0.092,0.97 ± 0.042,1.39 ± 0.6,,,,,
NCC(=O)Nc1ccc(-n2nc(C(F)(F)F)cc2-c2ccc3c(ccc4ccccc43)c2)cc1,0.883 ± 0.098,0.998 ± 0.14,0.833 ± 0.13,0.678 ± 0.46,1.09 ± 0.085,1.31 ± 0.34,0.606 ± 0.18,1.3 ± 0.057,,,,,
CN(C)CCOc1ccc(-c2nc(-c3ccncc3)c(-c3ccc4c(c3)CC/C4=N\O)[nH]2)cc1,1.04 ± 0.071,1.14 ± 0.064,1.2 ± 0.11,1.11 ± 0.071,1.3 ± 0.092,1.28 ± 0.042,1.19 ± 0.24,1.27 ± 0.33,,,,,
O=C(Cc1ccc(-c2ccc(OCCN3CCOCC3)cc2)cn1)NCc1ccccc1,0.891 ± 0.0014,1.005 ± 0.0071,0.745 ± 0.26,1.145 ± 0.0071,0.57 ± 0.038,0.908 ± 0.26,0.171 ± 0.0021,0.791 ± 0.047,,,,,
Nc1c2c(nc3ccccc13)CCCC2,,,,,,,,,1.04,0.997 ± 0.018,0.946 ± 0.014,0.999 ± 0.016,0.943 ± 0.015
